This is an account of results in PubChem BioAssay AID1508600 (Functional Genomics Laboratory (NCATS/FGL), 2020).

Screen size: about 53,000 sequences; about 3,700 (7%) were called active. The sample as a whole holds a higher share of actives than the screen did. Unmarked numbers belong to inactive results.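 The calls were made as follows: active = gene knockdowns whose robust z-score for IL-1 alpha signal is at least 2 or at most -2, so actives lie on both sides; inactive = the rest.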

The test can be described thus: Components of the Cytosolic LPS Sensing Pathway: Gene Identification via Genome-wide siRNA Screen.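 Also: robust z of the log signal after scaling to non-targeting control siRNA wells of the plate.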 As to conditions: RAW264.7 macrophages, IL-1a HTRF, actives lie on both sides, screened at 100 nM (by protocol), cells primed 5 h with Pam3CSK4 first. An outline of the steps:
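Read-out: IL-1a HTRF on supernatant, divided by plate negative-control median ×100, log-transformed and converted to robust z-score. Cells were RAW264.7 given 100 nM siRNA, Pam3CSK4-primed 5 hours, then LipidA-transfected 24 hour.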
On the technique in general: TR-FRET usually uses a lanthanide donor and a delayed reading to cut background.
In the case of GGAGCACUUAGAAAUGUCCTT against Olfr342, the z-score was -0.174.
The result for GGAAUGUGUUGAAAUAUGATT against P4ha3 reads 0.0288.
The result for GCCAAGCAUUAAGUGAUAATT against Setmar reads 2.7 (active).
Next, GGAAGCAGUUCAUGUUAAGTT against Dtx4: 1.12.
For the sequence CGUGUAAGUUUUGAUUCUATT against Calr, the z-score was 0.815.
The result for GGACAUACAAAUCUUCAUUTT against Mta2 reads 0.886; that for GGCUCUGACCAAGAAUGAUTT against Cpsf1, 1.27; that for CCAGUCCUUGAAAAGAGCUTT against Olfr128, -2.35 (active).
The result for GGCGACAUAUUUUUCAAACTT against Fmn1 reads -0.506; that for GGAGAAACAGAAGUAUUGATT against Nsa2, -0.559; that for GGGAUGCUUUUGGCCCAAATT against Rita1, 0.901.
On to GGUCAAAGAUGGAGUAAAUTT against Tmem87a, for which the z-score is -2.31 (active).
Next, CCAUAGACUAUUAUCCUUATT against Uhrf1bp1l: -0.282; GGAUCUGAAGAUGAUGAACTT against Ces2e: 0.0623.
For the sequence GGUUUUUCUUCUGCUGGUGTT against Olfr1256, the z-score was 1.64.
With GGACUUCAACAAGACCAUCTT against Proser2, the z-score is 1.55.
The result for GGUGGUUAUGAUCUAUGAUTT against Dazap1 reads -1.43; that for CCCAGGUGAGGAUUGAUAATT against Rit2, 0.667.
The result for GGAGAGCUGGAACAAUAGCTT against Bcl2l2 reads 2.26 (active).
For the sequence CGUGGUUGAACUUUGUCCGTT against C1qtnf12, the z-score is -0.569.
Next, GCUGUAUGGCUAAGCAGUGTT against Olfr113: -0.42; CCCGGAGAGUCAUUUGUGUTT against Cpsf4: 0.435; GGCAGUCACUGGCUAAAUGTT against Ugt2a1: 2.13 (active).
The result for CCUUAAAAACUCGAGUAAATT against Gla reads 0.384; that for GGUUUUGAAAUUCCAGAAUTT against Nol9, -0.22.
Next, GCCUCAAAAUGGCGGAACUTT against Casp8: -0.249; GGAACCAGUAUCCUGACAUTT against Prop1: -0.592; GCUACUGGUUGGGUUGAAGTT against Tbcd: 1.47.
As for GGUCCUACUUACUACUGCCTT against Fam83h, the z-score was 0.265.
GGAACGAAUUUUAGAUGCATT against Rbbp8: the z-score was 1.14.
Next, GGCUCUUGAAAAAAACCCATT against Utp11: 0.441; GGAACAAGGUAAAAUACAUTT against Nthl1: 3.88 (active); GGGAUAGCAAGACUUUCACTT against C5ar1: 0.194.
The result for CCUCCAGAUAAGAAUGUGCTT against Fnip1 reads -1.34; that for CAUGAACGUGGGUAAAACGTT against Rab20, -0.878; that for GGAUAGCACAGCCCUACAUTT against Kcns1, -0.197.
GCGAUAUGAAUAUCAUCUUTT against Fbxo22: the z-score was -0.0727.
The result for GGAUGAAAAAUCAGUACUUTT against Aadac reads -2.02 (active).
The result for GGAUUUUCAAAGAGGACACTT against Cdca7l reads 0.735; that for GCAAUAGUGAGCACGCCAGTT against Col18a1, 0.307.
For GGAUUACCUAAAUUUAGGATT against Hfm1, the z-score is 0.14.
Next, GCAUCCCGACUACAAGUACTT against Sox21: -2.06 (active); GGAGUCAUAUGCACAGAUCTT against Tcte3: -0.706; ACAAAGAAGCGAUUUCUAUTT against Wtip: 1.32.
Next, CGACCCUCUAAGGAUAUGCTT against Zfp456: 1.01.
Consider GGAGUUAAACCACUCAAGATT against Ceacam11, for which the z-score was -0.262.
The result for CCCACUUACUUUUGAUGUUTT against Uba1 reads -0.232; that for GGGCUUCACUUCCUUAGGATT against Cog3, 0.0276; that for GGUACGACUUGGAAGAAAUTT against Rock2, -0.415.
Next, GGAGCAAGAGUCUAAAUGATT against Rubcn: -2.23 (active); GCUUCGACAUUGUUAGUUATT against Ammecr1: 0.322.
As for GCCAGGCAAAUUACAUCGCTT against Shroom1, the z-score is 0.303.
As for CCCAUUAAGGUAUAAUAUCTT against Olfr855, the z-score is -0.301.
On to GGUCUUCUAAGAAAUUUUGTT against Fmnl2, for which the z-score was 0.407.
The result for “GGGAAACACAAUUUACCUUTT against Elf1” reads 3.18 (active).
The result for GGGAAACUUGAACUUUGAUTT against Rsph1 reads -1.54; that for GGAUGUGAUGAAGUUGGCCTT against Olfr78, -1.96; that for GGUAUCGUAUAUGGAGAUCTT against Kif13a, 2.12 (active).
The result for CCACCUACGUCAACACUAATT against Kcnh6 reads -1.8.
In the case of GGAAAAGGCCAUGAAUAUATT against Mmel1, the z-score is 0.176.
The result for CCCAAUUCCUUAACUAUUATT against Cd209a reads 1.02; that for GGAUCACAUCGAGAAAACCTT against Utrn, -1.57.
Next, GCCGCUUAGAGGCUCAUCUTT against Nfe2l2: -1.86; GGUUUGAGAGUGGUAAUCUTT against Agbl3: 2.17 (active); CCCUGGUCGUCAUUUUCAATT against Morc2b: 1.54.
GGUGAGCACUAAAUGCAGATT against Cldn16: the z-score was 0.892.
On to GGUUGAAAAGUAUCAAAGATT against Pus7l, for which the z-score is -0.359.
Next, UACCAGAAGUACCUGUCCCTT against Lbx1: 3.33 (active); CGGUAGAAGGCUUAGGCAATT against Aox1: -0.922; GGCUCUUACUUCAUCACUATT against Casp4: -1.9.
Next, GGUUACAGAAGAAUUAGAATT against Ift57: 9.9e-05; GCCUUCUGAGAUAGUAGAUTT against Zcchc17: 0.756.
Next, GCAGAACACCGCUGGAAGUTT against Pard3: 3.14 (active); GGGUUCCUCAGAGACUGAGTT against Esrra: 1.57.
As for GGAUCCAGACACCUCAAGATT against Vxn, the z-score was 0.702.
As for “GGAAUCAGGAAUGCUACUUTT against Tsr1”, the z-score was 0.216.
With GGCCUACGAACAGGUCAUGTT against Foxa2, the z-score is 0.0835.
The result for GGACAAAGAUGAAUAUGUGTT against Spag6l reads -0.34.
The result for GGACAAUGCUGUGACCUCUTT against Amn reads -0.949; that for GAGUACCAGCUGUUGUUCATT against Olfr392, 4.22 (active); that for CCUCUGUUGAACCAUCAUUTT against Gpr21, 0.127.
Next, GGUAUUGGAUCAUUUACAATT against Nae1: -0.0968.
In the case of GGACAAAGGGAUAAUGCUGTT against Aldoc, the z-score was 0.735.
Next, GGAAAAAGUGCAUUUAUGUTT against Prpf40a: -1.16; GGGUGUGUUUUUAUGUGUUTT against Lcp2: 2.57 (active); GGAUGACAAGGUUAAGCUATT against Golm2: -0.0855.
Take GCAUCAACACCUGUUCUAUTT against Olfr376: the z-score was 1.02.
Next, CGCACACAGUCGUAUGUACTT against Ryr1: -1.21; GCCCAUAGUAUAAAAUACCTT against Dzip1: 1.06.
The result for GGGAUAAGACAGGAGACUUTT against Slc16a11 reads 0.227; that for GGUCUCAAUAAACUUCAGGTT against Mfap4, 0.926; that for GGAAGUCCUUGCAUUCCUCTT against Dlec1, 0.816.
Next, GGAAUCCUUGGACCUGAGGTT against Tnni3: -2.11 (active); GGAAUCCUCUAAAUGACCUTT against Vmn1r174: -1.49; GGACAAGUACGGAAAGCCCTT against Hdgfl2: 0.196.
On to GGAUAAGAGACAAUGAAUUTT against Fut7, for which the z-score was -1.19.
Next, GGACAAAGAGGCAAUGGGATT against Dnajb9: 1.08; GGACAAAAUUGAACACAAGTT against Pogz: 2.86 (active); GCAGAGUGACUUUGAAGCGTT against Klf10: 0.844.
The result for GGGACAAGUGGUUGAAACCTT against Prmt8 reads -2.01 (active).
The result for GCCAUGCCUUAAUCUUGGUTT against Cd300lf reads 0.0466; that for GGCUCAAGGAACAUGAGGCTT against Gtsf2, -0.0452; that for CCAAUGGCGAGACAACUACTT against Aldoa, 0.182.
GGUGUCAUGAUGGAGCUGATT against Crygc: the z-score was 0.862.
The result for GGGCAACUGUACGUACCAUTT against Cd93 reads 0.0137; that for GGAAGGUCUUCGAGAUUUUTT against Gpr75, 4.56 (active); that for GGCGAGUUUUCCUCUUCAGTT against Sync, 1.08.
Take GCACCUCUACACUUUAGAUTT against Rack1: the z-score is -0.0792.
